Data taken from ChEMBL document CHEMBL3988442, “University of Dundee, Small-Polar-MMV Screening Library” (2021).
For some assays here: Measured potencies and affinities stand elsewhere.

How the values were obtained:
Set-up in all cases: scale not given: direction of the effect not stated beside the values
[1] = target: Protein translocase subunit SecA (Escherichia coli (strain K12)) (UniProt P10408); test: Assay to Identify E. coli SecA ATPase Inhibitors; type: functional; settings: 30 µM
[2] = target: T1, Ubiquitin-activating enzyme e1, putative (Leishmania donovani (strain BPK282A1)) (UniProt E9BSI1); test: Leishmania donovani Ubiquitin Activating Enzyme (LdE1); type: functional; settings: 30 µM
T1 sequence (whole entry): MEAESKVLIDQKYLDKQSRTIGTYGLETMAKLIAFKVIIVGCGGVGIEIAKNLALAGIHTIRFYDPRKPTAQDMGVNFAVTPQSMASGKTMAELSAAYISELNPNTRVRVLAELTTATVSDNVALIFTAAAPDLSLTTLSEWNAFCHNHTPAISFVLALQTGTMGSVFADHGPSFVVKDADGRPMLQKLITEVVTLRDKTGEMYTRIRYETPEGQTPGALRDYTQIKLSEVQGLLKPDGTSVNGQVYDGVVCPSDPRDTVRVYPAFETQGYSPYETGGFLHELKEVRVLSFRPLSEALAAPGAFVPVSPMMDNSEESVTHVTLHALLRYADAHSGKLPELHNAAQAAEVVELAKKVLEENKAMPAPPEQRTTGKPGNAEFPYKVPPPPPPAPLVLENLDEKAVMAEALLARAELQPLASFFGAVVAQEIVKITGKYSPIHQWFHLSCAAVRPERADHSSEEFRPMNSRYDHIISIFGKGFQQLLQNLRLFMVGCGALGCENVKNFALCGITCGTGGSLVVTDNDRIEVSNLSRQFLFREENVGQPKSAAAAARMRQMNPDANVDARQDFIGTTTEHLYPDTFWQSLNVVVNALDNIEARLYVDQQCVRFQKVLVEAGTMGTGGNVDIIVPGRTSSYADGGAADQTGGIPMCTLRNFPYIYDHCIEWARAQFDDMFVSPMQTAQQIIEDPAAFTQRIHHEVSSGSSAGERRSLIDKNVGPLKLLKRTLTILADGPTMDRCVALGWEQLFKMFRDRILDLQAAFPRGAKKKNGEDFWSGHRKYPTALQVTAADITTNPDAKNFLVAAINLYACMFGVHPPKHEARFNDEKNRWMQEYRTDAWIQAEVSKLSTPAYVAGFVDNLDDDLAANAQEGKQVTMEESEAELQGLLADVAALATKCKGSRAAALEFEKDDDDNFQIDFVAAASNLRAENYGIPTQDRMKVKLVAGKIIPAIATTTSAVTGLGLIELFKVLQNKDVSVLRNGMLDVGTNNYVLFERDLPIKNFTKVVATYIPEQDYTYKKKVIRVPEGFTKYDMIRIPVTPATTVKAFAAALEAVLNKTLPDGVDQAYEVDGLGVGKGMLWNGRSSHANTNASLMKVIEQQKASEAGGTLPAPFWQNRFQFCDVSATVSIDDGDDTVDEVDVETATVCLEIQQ

[3] = target: AMP-activated protein kinase, AMPK (Homo sapiens) (UniProt P54646+O43741+P54619+Q9UGJ0+Q9Y478+Q13131+Q9UGI9); test: AMP-dependent Kinase enzyme assay. An in vitro enzyme assay that detects ADP turnover that is directly proportional to AMPK activity. This uses naive AMPK that is activated during the assay with MK-8722; type: functional; settings: 30 µM
[4] = target: Sialic acid-binding Ig-like lectin 9 (Homo sapiens) (UniProt Q9Y336); test: Hs-Siglec9 ALPHAscreen SOP 20170721; settings: 10 µM
Trypanosoma cruzi = test: Trypanosoma cruzi phosphomannomutase and mannose-1-phosphate guanylyltransferase assay; type: functional; settings: 10 µM
[5] = target: T2, Arginase-2, mitochondrial (Homo sapiens) (UniProt P78540); test: in vitro enzyme assay to detect the production of urea directly proportional to the activity of Arginase II; type: functional; settings: 33.3 µM; also: in the data most compounds retested in dose-response had high values
T2 sequence (whole entry): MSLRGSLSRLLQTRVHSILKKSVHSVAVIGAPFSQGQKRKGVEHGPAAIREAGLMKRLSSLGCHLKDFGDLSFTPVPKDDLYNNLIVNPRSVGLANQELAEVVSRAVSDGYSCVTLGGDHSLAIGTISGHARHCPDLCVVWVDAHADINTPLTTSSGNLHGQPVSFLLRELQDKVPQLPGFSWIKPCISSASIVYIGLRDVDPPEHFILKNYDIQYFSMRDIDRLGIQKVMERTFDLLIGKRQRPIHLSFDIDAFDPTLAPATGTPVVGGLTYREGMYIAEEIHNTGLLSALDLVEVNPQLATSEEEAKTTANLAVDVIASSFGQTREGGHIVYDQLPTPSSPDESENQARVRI

[6] = target: T3, Proteasome subunit beta (Trypanosoma cruzi) (UniProt O96673); test: Trypanosoma cruzi proteasome chymotrypsin-like activity (TcProtChymo) assay.; also: in the data most compounds retested in dose-response had high values; type: functional; settings: 9.37 µM
T3 sequence (whole entry): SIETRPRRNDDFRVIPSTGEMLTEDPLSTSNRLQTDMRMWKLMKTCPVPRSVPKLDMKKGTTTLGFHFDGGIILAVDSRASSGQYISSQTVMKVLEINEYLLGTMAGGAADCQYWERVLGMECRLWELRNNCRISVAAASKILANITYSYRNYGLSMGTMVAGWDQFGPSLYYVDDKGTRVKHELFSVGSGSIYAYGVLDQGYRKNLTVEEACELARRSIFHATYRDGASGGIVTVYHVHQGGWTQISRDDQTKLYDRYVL

Homo sapiens = species on record: Homo sapiens; test: To identify inhibition of the IFN signalling (Jak-Stat) pathway via expression of an eGFP reporter gene under the control of an IFN-stimulated response element (ISRE) containing MxA promoter.; type: functional; settings: 30 µM
[7] = target: T4, Tyrosyl-tRNA synthetase, putative (Trypanosoma cruzi (strain CL Brener)) (UniProt Q4DSP6); test: Trypanosoma cruzi tyrosyl tRNA synthetase (TcYRS) _High Tyrosine SOP; type: functional; settings: 30 µM; also: in the data most compounds retested in dose-response had high values
T4 sequence (whole entry): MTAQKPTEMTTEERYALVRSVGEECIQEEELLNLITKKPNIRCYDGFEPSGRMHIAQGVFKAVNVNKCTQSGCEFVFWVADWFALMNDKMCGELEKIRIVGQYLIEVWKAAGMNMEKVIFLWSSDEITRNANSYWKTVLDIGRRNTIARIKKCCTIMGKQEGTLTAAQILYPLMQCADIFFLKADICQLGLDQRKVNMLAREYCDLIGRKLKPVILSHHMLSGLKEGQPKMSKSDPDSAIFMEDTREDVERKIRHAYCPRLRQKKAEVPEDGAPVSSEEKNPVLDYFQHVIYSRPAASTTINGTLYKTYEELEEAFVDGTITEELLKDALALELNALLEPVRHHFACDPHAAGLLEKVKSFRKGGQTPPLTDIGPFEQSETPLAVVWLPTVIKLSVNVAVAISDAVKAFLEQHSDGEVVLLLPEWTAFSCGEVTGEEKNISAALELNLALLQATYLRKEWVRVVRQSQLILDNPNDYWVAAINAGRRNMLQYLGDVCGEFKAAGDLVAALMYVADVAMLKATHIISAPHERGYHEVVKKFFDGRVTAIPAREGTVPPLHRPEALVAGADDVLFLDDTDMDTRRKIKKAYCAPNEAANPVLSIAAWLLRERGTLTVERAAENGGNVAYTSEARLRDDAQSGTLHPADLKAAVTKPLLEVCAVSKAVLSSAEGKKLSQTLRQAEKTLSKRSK

[8] = target: T4, Tyrosyl-tRNA synthetase, putative (Trypanosoma cruzi (strain CL Brener)); test: Trypanosoma cruzi tyrosyl tRNA synthetase (TcYRS) SOP; type: functional; settings: 30 µM
[9] = target: Chromo domain-containing protein 1 (Saccharomyces cerevisiae (strain ATCC 204508 / S288c) (Baker's yeast)) (UniProt P32657); test: ScCHD-1 Enzyme Inhibition Assay; type: functional; settings: 30 µM; also: in the data most compounds retested in dose-response had high values
Chromo domain-containing protein 1 (Saccharomyces cerevisiae (strain ATCC 204508 / S288c) (Baker's yeast)), sequence (P32657 whole entry, the tested form may be a part): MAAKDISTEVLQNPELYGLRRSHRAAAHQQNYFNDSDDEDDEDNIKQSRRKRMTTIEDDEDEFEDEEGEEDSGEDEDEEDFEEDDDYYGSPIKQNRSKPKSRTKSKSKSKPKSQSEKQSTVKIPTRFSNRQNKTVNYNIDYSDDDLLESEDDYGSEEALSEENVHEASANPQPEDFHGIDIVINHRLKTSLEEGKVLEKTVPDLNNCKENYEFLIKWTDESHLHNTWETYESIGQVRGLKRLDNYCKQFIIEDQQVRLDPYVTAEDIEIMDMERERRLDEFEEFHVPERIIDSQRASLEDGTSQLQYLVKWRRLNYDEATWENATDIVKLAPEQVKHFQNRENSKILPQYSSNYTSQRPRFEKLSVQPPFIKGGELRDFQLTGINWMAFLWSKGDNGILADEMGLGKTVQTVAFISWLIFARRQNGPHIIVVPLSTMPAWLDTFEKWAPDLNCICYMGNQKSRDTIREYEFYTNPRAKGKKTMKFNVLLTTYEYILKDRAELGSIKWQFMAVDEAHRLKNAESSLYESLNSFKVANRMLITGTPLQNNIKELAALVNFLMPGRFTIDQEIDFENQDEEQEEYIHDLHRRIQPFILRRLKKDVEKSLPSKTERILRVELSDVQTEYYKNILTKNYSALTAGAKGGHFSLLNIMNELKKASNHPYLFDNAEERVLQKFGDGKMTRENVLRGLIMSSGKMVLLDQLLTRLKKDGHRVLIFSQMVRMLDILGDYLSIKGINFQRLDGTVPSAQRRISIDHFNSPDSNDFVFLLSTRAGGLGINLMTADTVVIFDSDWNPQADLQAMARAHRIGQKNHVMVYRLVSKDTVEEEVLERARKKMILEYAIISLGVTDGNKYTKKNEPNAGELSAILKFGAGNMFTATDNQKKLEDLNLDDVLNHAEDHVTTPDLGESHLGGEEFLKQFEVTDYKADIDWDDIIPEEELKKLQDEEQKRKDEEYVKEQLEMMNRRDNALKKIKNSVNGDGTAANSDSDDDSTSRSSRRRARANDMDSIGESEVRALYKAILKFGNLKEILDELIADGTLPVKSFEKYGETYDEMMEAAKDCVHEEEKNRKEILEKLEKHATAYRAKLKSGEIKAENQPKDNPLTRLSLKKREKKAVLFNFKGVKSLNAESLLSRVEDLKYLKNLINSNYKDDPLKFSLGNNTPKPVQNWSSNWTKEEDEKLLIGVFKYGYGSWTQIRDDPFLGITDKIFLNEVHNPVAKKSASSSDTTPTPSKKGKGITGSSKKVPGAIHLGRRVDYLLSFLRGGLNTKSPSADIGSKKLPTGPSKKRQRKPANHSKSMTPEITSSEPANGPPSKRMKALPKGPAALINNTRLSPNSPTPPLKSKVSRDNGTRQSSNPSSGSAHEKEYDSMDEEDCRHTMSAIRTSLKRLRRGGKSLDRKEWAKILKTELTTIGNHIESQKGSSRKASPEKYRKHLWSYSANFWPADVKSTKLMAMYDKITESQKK

Protein translocase subunit SecA (Escherichia coli (strain K12)), sequence (P10408 whole entry): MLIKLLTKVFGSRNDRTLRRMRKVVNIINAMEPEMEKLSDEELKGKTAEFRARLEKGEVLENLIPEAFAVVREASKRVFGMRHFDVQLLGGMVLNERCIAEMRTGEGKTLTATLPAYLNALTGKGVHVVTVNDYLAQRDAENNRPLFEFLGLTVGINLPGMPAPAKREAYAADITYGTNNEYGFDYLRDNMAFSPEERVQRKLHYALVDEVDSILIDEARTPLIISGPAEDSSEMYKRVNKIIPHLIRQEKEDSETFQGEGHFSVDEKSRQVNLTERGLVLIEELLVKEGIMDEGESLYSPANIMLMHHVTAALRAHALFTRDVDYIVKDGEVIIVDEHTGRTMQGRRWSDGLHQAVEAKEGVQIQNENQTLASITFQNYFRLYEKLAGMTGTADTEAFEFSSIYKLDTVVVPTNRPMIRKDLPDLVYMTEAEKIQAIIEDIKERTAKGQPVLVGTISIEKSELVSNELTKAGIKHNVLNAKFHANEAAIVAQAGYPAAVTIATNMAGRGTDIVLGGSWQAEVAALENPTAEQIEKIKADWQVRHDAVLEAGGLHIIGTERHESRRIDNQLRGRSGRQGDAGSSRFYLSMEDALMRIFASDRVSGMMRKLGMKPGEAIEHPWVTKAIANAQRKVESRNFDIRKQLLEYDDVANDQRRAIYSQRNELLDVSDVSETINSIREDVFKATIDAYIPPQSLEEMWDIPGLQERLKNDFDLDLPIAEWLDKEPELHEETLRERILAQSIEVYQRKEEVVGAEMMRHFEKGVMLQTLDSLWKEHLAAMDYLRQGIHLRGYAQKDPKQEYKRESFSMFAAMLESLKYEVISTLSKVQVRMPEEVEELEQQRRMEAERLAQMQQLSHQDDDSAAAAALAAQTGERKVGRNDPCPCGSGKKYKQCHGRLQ
Sialic acid-binding Ig-like lectin 9 (Homo sapiens), sequence (Q9Y336 whole entry): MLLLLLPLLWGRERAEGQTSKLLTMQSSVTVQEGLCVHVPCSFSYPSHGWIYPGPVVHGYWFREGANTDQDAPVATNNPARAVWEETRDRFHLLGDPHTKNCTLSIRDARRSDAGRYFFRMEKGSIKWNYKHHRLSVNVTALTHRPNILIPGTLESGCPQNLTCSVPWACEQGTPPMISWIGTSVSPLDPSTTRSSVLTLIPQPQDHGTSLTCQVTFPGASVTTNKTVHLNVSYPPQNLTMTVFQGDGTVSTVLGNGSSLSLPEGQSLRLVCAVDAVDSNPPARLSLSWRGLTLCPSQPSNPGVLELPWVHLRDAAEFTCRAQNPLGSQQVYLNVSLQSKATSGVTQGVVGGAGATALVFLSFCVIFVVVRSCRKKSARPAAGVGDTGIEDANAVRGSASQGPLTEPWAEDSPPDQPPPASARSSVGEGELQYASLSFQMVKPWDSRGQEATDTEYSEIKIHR

SMILES	Percent Effect [1] [%]	Percent Effect [2] [%]	Percent Effect [3] [%]	Percent Effect [4] [%]	Percent Effect (Trypanosoma cruzi) [%]	Percent Effect [5] [%]	Percent Effect [6] [%]	Percent Effect (Homo sapiens) [%]	Percent Effect [7] [%]	Percent Effect [8] [%]	Percent Effect [9] [%]
FC(F)(F)COCCN1CCCC(c2noc(C3CC3)n2)C1 (configuration not stated)	-2.95	5.33	-7.13	6.38	7.3	-0.521	16.7	16.5	3.83	11.1	101
CC[C@@H]1N(CC2CC2)CCC[C@]12CCC(=O)N2CCOC	-3.03	8	5.19	4.35	0.772	-53.9	5.47	-8.94	5.21	0	-4.58
NC(=O)c1ccc(OCC(=O)N2CCCC(n3cccn3)C2)cc1 (configuration not stated)	-3.58	15.6	6.85	2.82	-2.06	1.9	7.2	1.54	7.62	14.1	-7.55
Cc1nnc(NC(=O)CN(C)CC2CCCN2c2cccnn2)s1 (configuration not stated)	-6.6	-2.7	-10.9	17.7	-1.56	-1.67	17.3	17.7	5.94	1.22	0.656
Cc1n[nH]c(C2CN(C(=O)CCc3ccco3)CCO2)n1 (configuration not stated)	-1.8	7.89	9.83	-2.52	3.6	3.55	21	21.1	2.13	7.79	-3.66
Cc1csc(N2CCN(C(=O)CCc3ccccn3)CC2)n1	-1.62	13.5	-16	7.95	3.87	-12.8	10.8	6.58	10.3	25.9	-12.7
COc1cccc(C2CC(=O)Nc3nc(N4CCOCC4)sc32)c1OC (configuration not stated)	63.9	42.1	16	0.0251	-0.487	21.3	18.1	-7.88	5.32	10.4	-8.79
O=C(CN1CCC(c2cccc(F)c2)C1)NCc1ccco1 (configuration not stated)	-1.81	21.1	4.1	-1.87	6.01	-1.53	14.4	27.6	7.35	24.4	-8.76
CC(C)Oc1ccccc1C1CC(=O)Nc2c1cnn2C (configuration not stated)	-2.1	-15.8	7.56	5.91	-3.21	-7.1	15.6	15.6	-2.13	2.6	-0.488
CCn1cc(Br)c(C(=O)NCc2cccnc2)n1	-2.44	7.79	-1.81	5.82	0.885	-9.65	19.3	3.08	7.53	16.1	-1.44
COc1ccccc1CNC(=O)Cn1ncc2c1c(C)nn2C	-2.51	6.67	1.32	6.52	-7.86	-15	12.8	-0.504	5.29	7.69	-9.43
CCOCCn1c(=O)[nH]c2cc(C(=O)N(C)Cc3nc(C)cs3)ccc21	-0.0499	8.11	-5.57	8.59	-2.9	0.476	21	1.41	5.82	17.1	-3.61
COCCOc1ccc(NC(=O)C2CCCN(C(N)=O)C2)cn1 (configuration not stated)	-4.58	7.59	0.0742	4.56	-6.33	1.52	5.82	22.6	-0.493	-1.27	-5.42
CCC(=O)N1CCCC1c1nccnc1Nc1ncccn1 (configuration not stated)	0.559	-6.76	18.4	0.16	-2.57	-0.232	-6.24	-9.16	1.07	-3.9	-6.85
O=C1CCCc2cc(-c3csc(CCN4CCOC4=O)n3)ccc2N1	-5.49	20.8	0.804	11.1	4.12	2.85	18.1	36.1	8.74	26.8	-9.88
O=C(N1CCOCC1)[C@@]12CCO[C@@H]1CCN(Cc1ccccc1F)C2	-0.952	-4	-2.07	6.8	-6.88	29.8	12.2	0.338	1.06	-2.56	-3.56
CCOCC1CN(S(C)(=O)=O)Cc2ncn(CC3CC3)c21 (configuration not stated)	-2.41	13.5	-8.53	6.97	3.81	-1.24	5.58	-4.29	6.45	13.6	-6.43
O=C(c1ccnnc1)N1C[C@H](Oc2cccnc2)[C@H]2OCCC[C@H]21	-5.64	0	-1.06	-4.69	0.781	-0.417	4.65	-14.6	11.9	15.8	-3.24
Cc1nc(CN2CCc3cncnc3C2)oc1C	-0.217	2.74	-102	7.08	5.09	16.8	3.55	2.92	2.15	12.5	-7.36
CN(C)C(=O)NC1COC2(CCN(Cc3ccccc3)CC2)C1 (configuration not stated)	-6.16	0	7.68	-1.66	-3.94	1.17	6.26	21.5	-3.19	-6.41	-1.6
CC1=Nc2c(c(=O)[nH]n2C(C)C)C(c2ccccc2)S1 (configuration not stated)	-5.22	4	12.2	5.15	-0.786	-3.7	12	32.4	22.2	28.2	-3.79
CC(=O)N(Cc1noc(C)n1)C1CCN(Cc2ccncc2Cl)C1 (configuration not stated)	-3.16	16.5	-1.3	0.699	-1.95	2.8	12.5	8.22	3.12	12.7	-16
